Our source for the AC50 and outcome values is PubChem BioAssay (EPA / NIEHS).

Assay [1] in a line: CCTE_Simmons_MITO_basal_resp_rate: CCTE's HepG2 Seahorse XF Respirometric Screening Assay at Basal Respiratory State, Simmons Lab (AID 2284001). Particulars: actives raise or lower the signal. The gist of the method: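 Readout is oxygen consumption rate after test compound injection, measured by Seahorse XF in HepG2 cells. Seven concentrations from 125 nM up to 100 uM final are tested, and activity in either direction is fitted against DMSO.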

Assay [2] can be described thus: CCTE_Simmons_MITO_inhib_resp_rate: CCTE's HepG2 Seahorse XF Respirometric Screening Assay at Inhibited Respiratory State [full ETC block], Simmons Lab (AID 2284006). The settings on record: actives raise or lower the signal. In a few lines:
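Seahorse respirometry, HepG2, 72 min total, 6-min mix/measure cycles. Cpd 125 nM–100 uM final ×7, n=3 biological. Sequential FCCP, rotenone/antimycin A; inhibited-respiration OCR, bidirectional fit vs DMSO.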

Assay [3] in a line: CCTE_Simmons_MITO_viability: CellTiter-Glo Viability Assessment for CCTE's HepG2 Seahorse XF Respirometric Screening Assay [post-hoc], Simmons Lab (AID 2284007; active means hit-call score of the fitted dose curve at least 0.9, where 1 is the maximum;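 on AC50: cells exposed to chemical for 90 min before the ATP read; actives lower ATP signal relative to DMSO baseline meaning reduced viability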). The gist of the method: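 Cytotoxicity readout: ATP quantitation via luciferase in HepG2 cells treated 90 min with seven titrated concentrations (125 nM to 100 uM, final). Curves fitted relative to DMSO negative control, three biological replicates per concentration.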

Assay [4] is described as follows: CCTE_Shafer_MEA_acute_spike_number: CCTE's Neural Acute Assay for Total Number of Spikes, Shafer Lab (AID 2284008).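 On AC50: curve fitted for decrease in spike count so AC50 reflects inhibitors.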 The gist of the method: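 Rat primary cortical neurons on 48-well MEA plates, DIV 13 or 15, at 37 C. 40 min baseline then 40 min with compound (0.03-40 uM); spikes detected at 8x rms noise, expressed as percent change from baseline.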
A short description of assay [5]: CCTE_Shafer_MEA_acute_firing_rate_mean: CCTE's Neural Acute Assay for Mean Firing Rate, Shafer Lab (AID 2284009).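 Further: analyzed for loss of signal so actives lower firing rate relative to DMSO.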 In a few lines: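 Spontaneous spiking of primary rat cortical networks, DIV 13/15, 37 C. Compound 0.03-40 uM, n ≥3 wells; 40 min baseline vs 40 min treated. Endpoint fitted in loss-of-signal direction against DMSO.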
Assay [6] in a line: CCTE_Harrill_HTTr_Viability_MCF7: CCTE's 6-hour Cell Viability Assessment for the High-Throughput Transcriptomics (HTTr) Platform, in MCF-7 cells cultured in DMEM + 10% fetal bovine serum, Harrill Lab (AID 2284010). In a few lines:
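Read-out is propidium iodide gain of signal by high-content imaging, reflecting membrane integrity loss. Measurements are taken 6 h after dosing, eight concentrations per chemical, with DMSO serving as baseline for bidirectional curve fitting.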

Assay [7] in a line: CCTE_Harrill_HTTr_Apoptosis_MCF7: CCTE's 6-hour Apoptosis Assessment for the High-Throughput Transcriptomics (HTTr) Platform, in MCF-7 cells cultured in DMEM + 10% fetal bovine serum, Harrill Lab (AID 2284011). In a few lines:
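MCF-7 cells in DMEM + 10% FBS exposed 6 h to chemicals over an eight-point dilution series. Caspase-3/7 activation imaged by high-content CellEvent Green staining; fitted bidirectionally versus DMSO.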

Assay [8] can be described thus: CCTE_Shafer_MEA_acute_burst_number: CCTE's Neural Acute Assay for Single-Electrode Bursts, Shafer Lab (AID 2284013). In a few lines:
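Burst totals were derived with adaptive spike detection (8x rms threshold) on filtered signals from rat cortical cultures; change relative to pre-treatment baseline after 40-min compound exposure (0.03-40 uM) was fitted in the negative direction against DMSO.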

Assay [9] in a line: CCTE_Shafer_MEA_acute_burst_duration_mean: CCTE's Neural Acute Assay for Mean Burst Duration, Shafer Lab (AID 2284014).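 Further: hits are decreases in mean burst duration relative to DMSO controls.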 In a few lines:
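Acute exposure of mature rat cortical networks (DIV 13 or 15) grown on microelectrode arrays to 0.03-40 uM compound. Mean burst duration compared with the 40-min pre-dose baseline over a 40-min post-dose recording at 37 C.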

The target of assay [10] is Nucleoli Translocation, AR (gene 367) (UniProt P10275). Briefly: UPITT_HCI_U2OS_AR_TIF2_Nucleoli_Antagonist: University of Pittsburgh U2OS Androgen Receptor-Transcriptional Intermediary Factor 2 (AR-TIF2) Antagonism High Content Imaging Assay for Nucleoli Translocation (AID 2283997; active means hit-call score of the fitted dose curve at least 0.9, where 1 is the maximum). The gist of the method:
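An antagonist-mode imaging screen: engineered U2OS (AR-RFP, TIF2-GFP) exposed to 20 uM compound, 0.2% DMSO. Activity reflects nucleolar red fluorescence change relative to DHT baseline.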

Assay [11] concerns the target Ratio of Nucleoli Translocation and Cytoplasm, AR (gene 367) (UniProt P10275). Nature of the assay: UPITT_HCI_U2OS_AR_TIF2_Nucleoli_Cytoplasm_Ratio_Antagonist: University of Pittsburgh U2OS Androgen Receptor-Transcriptional Intermediary Factor 2 (AR-TIF2) Antagonism High Content Imaging Assay for Ratio of Nucleoli Translocation and Cytoplasm (AID 2283999; active means hit-call score of the fitted dose curve at least 0.9, where 1 is the maximum;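 further: antagonists lower the DHT-driven ratio of nucleolar to cytoplasmic red signal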). The gist of the method: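 Compounds were added to U2OS cells carrying red-fluorescent AR and green-fluorescent TIF2, first at 20 uM, with hits confirmed in triplicate and titrated from 0.195 to 50 uM. Nucleolar versus cytoplasmic AR-RFP fluorescence was then quantified by imaging, with analysis relative to DHT.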

Assay [12] can be described thus: CCTE_Harrill_HTTr_CellCount_MCF7: CCTE's Cell Proliferation Assessment for the High-Throughput Transcriptomics (HTTr) Platform, Harrill Lab (AID 2284012; active means hit-call score of the fitted dose curve at least 0.9, where 1 is the maximum;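 further: cells exposed to compound for six hours; intended direction is loss of nuclei count meaning fewer cells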). The gist of the method:
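Cell count served as viability reporter: loss of Hoechst-stained nuclei, counted by high content imaging, marks decreased growth or survival. Exposure was 6 h in MCF-7 cells across eight concentrations, with DMSO as baseline.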

The target in assay [13] is Nucleoli Translocation, AR (gene 367) (UniProt P10275). Nature of the assay: UPITT_HCI_U2OS_AR_TIF2_Nucleoli_Agonist: University of Pittsburgh U2OS Androgen Receptor-Transcriptional Intermediary Factor 2 (AR-TIF2) Agonism High Content Imaging Assay for Nucleoli Translocation (AID 2283998; active means hit-call score of the fitted dose curve at least 0.9, where 1 is the maximum). In a few lines: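 U2OS cells expressing RFP-tagged human AR and GFP-tagged TIF2; red fluorescence in nucleoli quantified by high-content imaging. Primary screen at 20 uM final (0.2% DMSO); concentration-response 0.195–50 uM (0.5% DMSO), fitted upward versus DMSO.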
Chain of Nucleoli Translocation, AR (gene 367) (P10275 whole entry, looked up): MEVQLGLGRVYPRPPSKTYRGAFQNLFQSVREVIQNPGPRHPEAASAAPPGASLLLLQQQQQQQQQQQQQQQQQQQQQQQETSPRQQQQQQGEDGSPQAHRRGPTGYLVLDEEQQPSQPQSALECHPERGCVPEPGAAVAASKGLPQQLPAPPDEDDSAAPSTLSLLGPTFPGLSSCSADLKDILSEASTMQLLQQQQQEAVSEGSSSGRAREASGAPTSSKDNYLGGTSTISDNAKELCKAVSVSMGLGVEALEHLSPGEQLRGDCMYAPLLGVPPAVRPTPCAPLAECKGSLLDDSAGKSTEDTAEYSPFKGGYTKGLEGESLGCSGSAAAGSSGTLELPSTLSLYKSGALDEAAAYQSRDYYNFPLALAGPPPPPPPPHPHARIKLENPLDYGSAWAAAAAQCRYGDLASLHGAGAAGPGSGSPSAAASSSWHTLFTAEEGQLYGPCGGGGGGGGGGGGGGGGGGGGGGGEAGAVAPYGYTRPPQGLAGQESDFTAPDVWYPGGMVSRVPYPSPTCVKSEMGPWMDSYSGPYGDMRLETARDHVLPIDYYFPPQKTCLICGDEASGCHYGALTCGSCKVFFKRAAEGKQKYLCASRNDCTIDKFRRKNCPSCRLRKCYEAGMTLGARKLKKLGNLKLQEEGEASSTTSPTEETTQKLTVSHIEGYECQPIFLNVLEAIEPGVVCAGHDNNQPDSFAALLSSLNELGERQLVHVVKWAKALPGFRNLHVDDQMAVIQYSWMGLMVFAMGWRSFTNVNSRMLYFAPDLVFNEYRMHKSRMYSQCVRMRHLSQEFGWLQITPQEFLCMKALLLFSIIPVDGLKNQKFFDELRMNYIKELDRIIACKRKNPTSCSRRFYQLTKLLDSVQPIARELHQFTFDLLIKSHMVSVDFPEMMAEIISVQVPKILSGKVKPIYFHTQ

In assay [14] the target is Ratio of Nucleoli Translocation and Cytoplasm, AR (gene 367) (UniProt P10275). Briefly: UPITT_HCI_U2OS_AR_TIF2_Nucleoli_Cytoplasm_Ratio_Agonist: University of Pittsburgh U2OS Androgen Receptor-Transcriptional Intermediary Factor 2 (AR-TIF2) Agonism High Content Imaging Assay for Ratio of Nucleoli Translocation and Cytoplasm (AID 2284000; active means hit-call score of the fitted dose curve at least 0.9, where 1 is the maximum;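 further: hits raise the red nucleolar to cytoplasm ratio above vehicle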). In a few lines:
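Primary screen at 20 uM final (0.2% DMSO), then triplicate confirmation and dose-response from 0.195 to 50 uM final (0.5% DMSO). Cells: U2OS with AR-RFP and TIF2-GFP. Endpoint is the nucleoli/cytoplasm red-fluorescence ratio, gain-of-signal vs DMSO.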

A short description of assay [15]: CCTE_Harrill_HTTr_Apoptosis_DMEM_12hr: (Pilot) CCTE's 12-hour Apoptosis Assessment for the High-Throughput Transcriptomics (HTTr) Platform, in MCF-7 cells cultured in DMEM + 10% fetal bovine serum, Harrill Lab (AID 2283982). The gist of the method: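 Caspase-3/7 activity was measured by high-content imaging (CellEvent Caspase 3/7 Green) after a 12-hour exposure of MCF-7 cells grown in DMEM with 10% FBS. Eight-point concentration series, fitted bidirectionally against vehicle.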

The nature of assay [16]: CCTE_Harrill_HTTr_Apoptosis_DMEM_24hr: (Pilot) CCTE's 24-hour Apoptosis Assessment for the High-Throughput Transcriptomics (HTTr) Platform, in MCF-7 cells cultured in DMEM + 10% fetal bovine serum, Harrill Lab (AID 2283983). The gist of the method:
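Caspase-3/7 activity read by high-content imaging (CellEvent Green reagent) 24 h after dosing. MCF-7 cells grown in DMEM with 10% FBS received an eight-point concentration series; fits were bidirectional versus DMSO.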

Assay [17] is described as follows: CCTE_Harrill_HTTr_Apoptosis_PRF_DMEM_6hr: (Pilot) CCTE's 6-hour Apoptosis Assessment for the High-Throughput Transcriptomics (HTTr) Platform, in MCF-7 cells cultured phenol red-free DMEM + 10% charcoal-stripped fetal bovine serum, Harrill Lab (AID 2283984). In a few lines:
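Caspase-3/7 activity (CellEvent Green) read by high-content imaging 6 h after dosing, eight concentrations. Cells: MCF-7, phenol red-free DMEM with 10% charcoal-stripped serum. Curves fit both directions against DMSO.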

A short description of assay [18]: CCTE_Harrill_HTTr_Apoptosis_PRF_DMEM_12hr: (Pilot) CCTE's 12-hour Apoptosis Assessment for the High-Throughput Transcriptomics (HTTr) Platform, in MCF-7 cells cultured in phenol red-free DMEM + 10% charcoal-stripped fetal bovine serum, Harrill Lab (AID 2283985). The gist of the method:
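Caspase-3/7 activity by CellEvent Green high content imaging after 12 h compound exposure (eight concentrations) in MCF-7 grown in phenol red-free DMEM plus 10% charcoal-stripped serum; DMSO as baseline.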

Assay [19] is described as follows: CCTE_Harrill_HTTr_Apoptosis_PRF_DMEM_24hr: (Pilot) CCTE's 24-hour Apoptosis Assessment for the High-Throughput Transcriptomics (HTTr) Platform, in MCF-7 cells cultured in phenol red-free DMEM + 10% charcoal-stripped fetal bovine serum, Harrill Lab (AID 2283986). In a few lines:
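Eight concentrations tested for 24 h on MCF-7 grown in charcoal-stripped serum, phenol red-free DMEM. High content imaging of CellEvent Caspase 3/7 Green signal gives apoptosis read-out, fitted both ways relative to DMSO.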

Records with an inconclusive call do not appear. Some compounds were tested as several samples or in several runs, with calls that do not always agree. Calls of active or inactive are those of the source. How the source made its calls, unless noted: active means hit-call score of the fitted dose curve at least 0.9, where 1 is the maximum; inactive means score below 0.9.

Chain of Ratio of Nucleoli Translocation and Cytoplasm, AR (gene 367) (P10275 whole entry, looked up): as above

With `CSC1=N[C@@](C)(c2ccccc2)C(=O)N1Nc1ccccc1`, the AC50 in assay [1] was 50 µM (active); in assay [4], 5.8 µM (active); in assay [5], 5.76 µM (active); in assay [9], 32 µM (active). Also, the result in assay [2], in [3], in assay [4], in [5], in assay [6] and in assay [7] was inactive. Moreover, the outcome in assay [8] and in assay [9] was inactive.
Take `CC(COc1ccc(Oc2ccccc2)cc1)Oc1ccccn1` (centres undefined): the result in [10], in assay [11], in assay [1], in assay [2], in [6] and in assay [7] was inactive. Besides, the call in [12] and in [8] was inactive. The AC50 in [4], in assay [5] and in assay [9] was 20 µM (active) throughout.
`Nc1c(Cl)cc([N+](=O)[O-])cc1Cl`: the concentration at half-maximal activity (AC50) in [10] was 41.7 µM (active). The call in assay [13], in assay [11], in assay [14], in assay [4], in assay [5] and in assay [6] was inactive. Moreover, the result in [7], in assay [12], in assay [8] and in [9] was inactive.
For the compound `C[N+]1(C)CCCCC1`, the outcome in assay [10], in [13], in [11], in assay [14], in [4] and in assay [5] was inactive. Moreover, the outcome in [6], in assay [7], in [12], in [8] and in [9] was inactive.
Take `C=C(C)[C@H]1Cc2c(ccc3c2O[C@@H]2COc4cc(OC)c(OC)cc4[C@@H]2C3=O)O1`: the outcome in [15], in assay [16], in [17], in [18], in [19] and in [13] was inactive. The outcome in assay [11], in assay [14], in assay [6], in assay [7], in assay [12] and in assay [8] was inactive. Besides, the result in assay [9] was inactive. In addition, the half-maximal activity concentration (AC50) in assay [10] was 50 µM (active); in assay [1], 0.108 µM (active); in assay [2], 0.0842 µM (active); in assay [3], 13.3 µM (active); in assay [4], 2.81 µM (active); in assay [5] it was 2.85 µM (active).
